Screen size: about 190,000 compounds; about 240 (0.13%) were called active. The sample holds actives, similar compounds and a random draw of the others, so the mix is not that of the screen. Rule as the data show it: active = inhibition above about 40%.
These compounds were tested against Bcl-2-related protein A1 (Homo sapiens) (UniProt Q16548) (assay: Bfl-1/Bim complex disruptors – biochemical, multiplexed, bead-based flow cytometry, primary screen (AID 1008;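 also: 0% = wells without compound plus tracer and 100% = blocker peptide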)). Details: Bim-Bfl-1 binding inhibition, at 10 µM, stronger effect = higher value.
Sequence of Bcl-2-related protein A1 (Homo sapiens) (Q16548 whole entry, looked up): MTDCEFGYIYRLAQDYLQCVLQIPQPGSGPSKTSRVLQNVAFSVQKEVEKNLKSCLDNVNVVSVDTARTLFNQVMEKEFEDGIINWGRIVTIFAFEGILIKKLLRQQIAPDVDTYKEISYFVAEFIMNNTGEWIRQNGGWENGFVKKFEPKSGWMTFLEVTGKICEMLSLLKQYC

SMILES	inhibition
COCCNC(=O)Nc1ccc2nc(-c3ccco3)c(-c3ccco3)nc2c1	48% (active)
O=C1N/C(=C/c2cccn2-c2ccccc2)C(=O)N1c1cccc(Cl)c1	-2% (inactive)
COc1ccc(C(=O)CSc2nnnn2C)c(OC)c1	-5% (inactive)
CCOC(=O)CNC(=O)/C(=C\c1ccc(F)cc1)NC(=O)c1ccccc1	-7% (inactive)
CC1CCCCC1NC(=O)CO/N=C/c1ccc(OC(F)F)cc1 (stereo not drawn)	-7% (inactive)
CN1CCN(S(=O)(=O)c2cccc(C(=O)N3CCc4ccccc43)c2)CC1	1% (inactive)
C=CS(=O)c1sc(Cl)c(N2CCOCC2)c1[N+](=O)[O-] (stereo not drawn)	57% (active)
O=[N+]([O-])c1c(NCCO)cc(Sc2nc3ccccc3s2)c2nonc12	56% (active)
CCCOC(=O)c1c(NC(=O)c2cnn3c2NC(c2ccccc2)CC3C(F)(F)F)sc2c1CCCC2 (stereo not drawn)	-18% (inactive)
C=CCOC(=O)C1=C(C)N=C2SCCC(=O)N2C1/C=C/c1ccccc1OC (stereo not drawn)	-9% (inactive)
O=c1[nH]c2ccccc2n2c(-c3ccccc3)nnc12	54% (active)
CC(=O)Nc1ccc(NC(=O)COc2ccc(S(=O)(=O)NC(C)c3ccccc3)cc2)cc1 (stereo not drawn)	-5% (inactive)
Cc1cccc(NC(=S)NCCN(C2CCCCC2)C2CCCC2)c1	-2% (inactive)
COC(=O)Cn1cc(/C=C/[N+](=O)[O-])c2ccccc21	4% (inactive)
COc1cccc(CNC(=O)CCN2C(=S)NC(C)(C)CC2C)c1 (stereo not drawn)	-5% (inactive)
COc1cccc(-n2c(=S)sc3c(=O)n(-c4ccccc4OC)c(SCC4OCCO4)nc32)c1	-3% (inactive)
Cc1ccc(CC(=O)Nc2ccc(OC(F)F)c(Cl)c2)cc1C	-6% (inactive)
COc1cccc(CNC(=O)CCC2CCCN(Cc3ccc(OC(F)F)cc3)C2)c1 (stereo not drawn)	-4% (inactive)
CCOC(=O)c1sc(-c2cccc([N+](=O)[O-])c2)cc1N	-1% (inactive)
N=c1c2c3c(sc2ncn1N)CCCC3	-7% (inactive)
CCn1c(=S)[nH]c2sc3c(c2c1=O)CCCCC3	3% (inactive)
Cc1csc(Nc2ccc(Cl)cc2)[n+]1-c1ccc(Cl)cc1	5% (inactive)
O=c1[nH]n2c(=O)c3c([nH]c2c1N=Nc1ccccc1)CCC3	0% (inactive)
COc1cc2sc(C)nc2cc1C	2% (inactive)
Cc1cc(Cl)c(S(=O)(=O)NCCC(=O)O)cc1OCC(N)=O	-15% (inactive)

SMILES	inhibition
Cc1cc(Cl)c(S(=O)(=O)Nc2ccc3c(c2)OCCO3)cc1OCC(N)=O	-2% (inactive)
Cc1[nH]c2ccccc2c1SCC(=O)Nc1nccs1	-5% (inactive)
CN(C)S(=O)(=O)N1CCN(c2ccc([N+](=O)[O-])cc2)CC1	0% (inactive)
O=S(=O)(c1ccc(-c2ccccc2)cc1)N1CCCC1	-7% (inactive)
CN(CCN1CCOCC1)Cc1nc(-c2ccc3c(c2)OCO3)no1	-5% (inactive)
O=C(NCC1CCN(Cc2ccccc2Cl)CC1)Nc1cccc(Cl)c1	-6% (inactive)
Cc1ccc(NC(=O)Cn2c(=O)n(CCC(=O)NC3CCN(Cc4ccccc4)CC3)c(=O)c3ccccc32)cc1	-9% (inactive)
OC1CCCN(c2ncnc3c2nnn3Cc2c(F)cccc2Cl)C1 (stereo not drawn)	4% (inactive)
O=C(/C=C/c1ccc(Cl)cc1)Nc1ccc(Br)cn1	-6% (inactive)
COc1cc(OC)c(C(=O)OCC(=O)N2CC(=O)Nc3ccccc32)cc1OC	-1% (inactive)
Cc1nnc(-c2ccc(Oc3ccc(C)c(C)c3)c([N+](=O)[O-])c2)o1	9% (inactive)
N#C/C(=C(\O)C(F)(F)F)c1nnc2n1CCCCC2	-5% (inactive)
CCOC(=O)c1ccccc1NC(=O)CSc1nc2ccccc2c(=O)[nH]1	-3% (inactive)
COc1ccc(OC)c2[nH]c(=O)c(CCNC(=O)C(=O)c3c[nH]c4ccccc34)cc12	-9% (inactive)
Cc1cc(/C=N/NC(N)=O)c(C)n1C1CCCCC1	16% (inactive)
CN1CCN(c2nc(Nc3ccc(O)cc3)nc3ccccc23)CC1	-5% (inactive)
C=CCn1c2ccccc2c2nnc(SCc3[nH]c(=O)[nH]c3C(=O)CCCCC(=O)OCC)nc21	16% (inactive)
CCN(C(=O)CN1CCN(Cc2ccccc2)CC1)c1c(N)n(Cc2ccccc2)c(=O)[nH]c1=O	-3% (inactive)
CC(C)Cn1c(N)c(C(=O)COC(=O)CN2C(=O)C3CC=CCC3C2=O)c(=O)n(C)c1=O (stereo not drawn)	-8% (inactive)
CC1CCN(C2=NC(=O)/C(=C/c3cn[nH]c3-c3ccccc3)S2)CC1	-13% (inactive)
COC(=O)c1cc2c(ccn2C)n1C	-5% (inactive)
Cc1cc(NC(=O)CSc2nnc(Nc3ccccc3F)s2)no1	-8% (inactive)
CCOC(=O)N1CCC(NC(=O)C(NS(=O)(=O)c2ccc3c(c2)CCN3C(=O)CC)C(C)C)CC1 (stereo not drawn)	-4% (inactive)
c1ccc(-c2cc3c(NCC4COc5ccccc5O4)ncnc3s2)cc1 (stereo not drawn)	-5% (inactive)
CCOc1cc(CNn2c(C)nnc2SCC(=O)NC(C)(C)C)ccc1OCC(=O)NC(C)(C)C	-7% (inactive)

SMILES	inhibition
CCN(CC)CCCNC(=O)c1ccc2c(=O)n(Cc3ccc4c(c3)OCO4)c(=S)[nH]c2c1	-5% (inactive)
Cc1cccc2cc(CN(C(=O)c3cccs3)c3ccccc3)c(=O)[nH]c12	-5% (inactive)
C/C(=C\c1ccco1)C1Nc2cccc3cccc(c23)N1	45% (active)
Cc1ccc(/C=N/NC(=O)CNC(=O)COc2ccccc2)o1	-12% (inactive)
CCc1nnc(NS(=O)(=O)c2ccc(NC(=S)NC(=O)/C=C/c3cccs3)cc2)s1	1% (inactive)
CC(/C=N/NC(=O)c1cc(-c2ccc3ccccc3c2)n[nH]1)=C\c1ccco1	8% (inactive)
CN(C)C(=O)CSc1n[nH]c(-c2ccco2)n1	2% (inactive)
CCOC(=O)Cc1csc(NC(=O)COc2ccc3c(C)cc(=O)oc3c2)n1	-4% (inactive)
CN1CCN(NC(=O)c2ccc(S(=O)(=O)N3CCCCCC3)cc2)CC1	-2% (inactive)
CC1CCCN(S(=O)(=O)c2ccc(N(C(=O)c3cnccn3)C(C(=O)NC3CCCCC3)c3cccs3)cc2)C1 (stereo not drawn)	-2% (inactive)
COc1cccc(C(O)Cc2nc3ccccc3n2C)c1OC (stereo not drawn)	-3% (inactive)
CC(C(=O)NC1CCCC1)N(c1ccc(Oc2ccccc2)cc1)S(C)(=O)=O (stereo not drawn)	-2% (inactive)
CCn1c(C(C)NC(=O)c2ccc(C)cc2)n[nH]c1=S (stereo not drawn)	1% (inactive)
CC(=O)c1ccc(N2CCN(C(=O)c3ccc4nc[nH]c4c3)CC2)cc1	0% (inactive)
CCC(=O)c1ccc(OCC(O)Cn2nc(C)c(C(C)=O)c2C)cc1 (stereo not drawn)	0% (inactive)
Cc1ccc(SCCC(=O)NCc2ccccn2)cc1	4% (inactive)
CC1(C)CC(=O)c2ccc(O)cc2O1	-4% (inactive)
Cc1ccc(C2=N/C(=C\c3ccc(OS(=O)(=O)c4ccc(C)cc4)cc3)C(=O)O2)cc1	-2% (inactive)
O=C(CSc1ncnc2scc(-c3ccccc3)c12)NCc1ccc2c(c1)OCO2	0% (inactive)
C=CCN(CC=C)C(=O)COC(=O)c1n[nH]c2ccccc12	-7% (inactive)
CCCCCN(C(=O)NC(=O)Nc1cccc(C)c1C)S(C)(=O)=O	-7% (inactive)
CSCc1cc(N2CCOCC2)nc(SCc2ccc(Cl)cc2Cl)n1	-15% (inactive)
CC(/C=N/NC(=O)c1ccncc1)=C\c1ccco1	-1% (inactive)
CCc1cccc(CC)c1NC(=S)NCc1ccc2[nH]c(C)cc2c1	-2% (inactive)
CC(C)CN(C(=O)CN1CCN(S(=O)(=O)c2ccccc2)CC1)c1c(N)n(CC(C)C)c(=O)[nH]c1=O	-2% (inactive)

SMILES	inhibition
CCc1ccc(C(=O)OCC(=O)NCC(F)(F)F)cc1	-3% (inactive)
O=C(/C=C/c1ccc(Cl)cc1)N1CCN(c2ccccc2[N+](=O)[O-])CC1	2% (inactive)
C/C(=N\NC(=O)c1cc2c(s1)CCC(C)C2)c1cccnc1 (stereo not drawn)	0% (inactive)
Cc1ccc(NC(=S)N(CCN2CCCCC2)Cc2ccco2)cc1C	-3% (inactive)
CC(=O)Nc1cccc(/C(C)=N/NC(=O)c2c(-c3ccccc3Cl)noc2C)c1	0% (inactive)
O=C(O)CCS(=O)(=O)c1ccc(-c2ccccc2)cc1	0% (inactive)
CCOC(=O)/C(C#N)=C/c1cn(CCC(=O)O)nc1-c1ccc(Br)cc1	-9% (inactive)
CSCC(NS(=O)(=O)c1ccc(C)cc1)C(=O)O (stereo not drawn)	-9% (inactive)
O=C(Cc1ccc(F)cc1)N/N=C/c1ccc2c(c1)OCO2	-2% (inactive)
Cc1ccc(-c2csc(NC(=O)Cn3[nH]c(=O)c4ccccc4c3=O)n2)cc1	-4% (inactive)
COc1ccc(N2C(=O)C(CC(=O)Nc3ccc(F)cc3)N(CCc3cccs3)C2=O)cc1 (stereo not drawn)	-3% (inactive)
Cc1ccc(/C=C/C(=O)Nc2ccc([N+](=O)[O-])c(NC(=O)/C=C/c3ccc(C)o3)c2)o1	40% (active)
O=C(O)c1cccc(N2C(=O)Nc3ccccc3N2O)c1	0% (inactive)
CCc1ccccc1NC(=O)CN(c1ccc(OC)cc1OC)S(=O)(=O)c1ccccc1[N+](=O)[O-]	-12% (inactive)
CC1(c2ccccc2)CC(C)(C)N(C(=O)c2cc([N+](=O)[O-])cc([N+](=O)[O-])c2)c2ccccc21 (stereo not drawn)	-1% (inactive)
CNC(=S)N1CCC(NC(=O)C(Cc2ccc(F)cc2)NC(C)=O)CC1 (stereo not drawn)	-2% (inactive)
Cc1cc(Cl)c(S(=O)(=O)NCC2CCCO2)cc1OCC(N)=O (stereo not drawn)	48% (active)
Cc1cc([N+](=O)[O-])ccc1NC1CCCC1	-7% (inactive)
C/C(CC(=O)Nc1cccc(F)c1)=N\NC(=O)C(=O)NC1CCCCC1	0% (inactive)
O=C(NCc1ccccn1)c1ccc2nc(-c3ccco3)c(-c3ccco3)nc2c1	43% (active)
O=C(C1CCCO1)N1CCN(C(=S)NC2CC2)CC1 (stereo not drawn)	-4% (inactive)
CCCCNS(=O)(=O)c1ccc2nc(SCC(=O)Nc3cc(C)cc(C)c3)[nH]c2c1	-1% (inactive)
COc1ccc(CNc2c(CO)cnc3c2cnn3C)cc1	-3% (inactive)
